Results on seven molecules are retold here after PubChem BioAssay (NCI).

Among the test systems are NCI-H23 lung; NCI-H226 lung; NCI-H322M lung; HOP-62 NSCLC; NCI-H460 lung; HOP-92 NSCLC; NCI-H522 lung; A549/ATCC NSCLC; 786-0 renal; COLO 205 colon; DU-145 prostate; K-562 leukemia; MALME-3M melanoma; MDA-MB-231 breast; RXF 393 renal; SF-268 CNS; SF-295 CNS; SF-539 CNS; UACC-257 melanoma; M14 melanoma.
What all share (assay): NCI-60 one-dose screen, 48 h (100 = growth as untreated, 0 = no growth, -100 = all killed)
Settings in all cases: 10 µM unless noted

About 83,000 compounds went through this panel and 20% of them were active in at least one assay; those are over-represented in the sample as a whole.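 Activity criterion: percent growth below 10, measured after cells in 96-well plates were exposed to a single compound concentration for 48 hours.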 A number with no mark means an inactive call. Activity calls are given as the source filed them.

Regarding `CCOc1ccc(NC(=O)Nc2ccc(OCC)cc2)cc1`, the growth in the test on NCI-H23 lung was 106%; with NCI-H226 lung, 104%; in the test on NCI-H322M lung it was 104%; with HOP-62 NSCLC, 98.2%; in the test with NCI-H460 lung it was 106%; in the test with HOP-92 NSCLC, 106%. For the same molecule, the growth was 103% in the test with NCI-H522 lung; 95.9% with A549/ATCC NSCLC; 108% in the test with 786-0 renal; 104% in the test with COLO 205 colon; 106% with DU-145 prostate; 97.6% with K-562 leukemia. In addition, the growth was 100% with MALME-3M melanoma; 110% with MDA-MB-231 breast; 114% in the test on RXF 393 renal; 104% in the test on SF-268 CNS; 95.7% in the test on SF-295 CNS; 97.2% in the test with SF-539 CNS. Further, the growth in the test with UACC-257 melanoma was 113%.

`C=C(C)[C@@H]1CC[C@]2(C(=O)N3CCNCC3)CC[C@]3(C)[C@H](CC[C@@H]4[C@@](C)(CCC(=O)N5CCNCC5)[C@H](C(=C)C)CC[C@]43C)[C@@H]12`: the growth with NCI-H23 lung was 93.2%; in the test on NCI-H226 lung, 92.7%; with NCI-H322M lung it was 102%; in the test on HOP-62 NSCLC it was 92.9%; with NCI-H460 lung, 8.8% (active); with HOP-92 NSCLC, 95.5%. Also, the growth with NCI-H522 lung was 71.4%; in the test with A549/ATCC NSCLC, 75.2%; in the test with 786-0 renal it was 80.2%; in the test with COLO 205 colon, 77.9%; with DU-145 prostate, 79.1%; with K-562 leukemia it was 3.02% (active). Further, the growth in the test with MALME-3M melanoma is 98.9%; in the test on MDA-MB-231 breast, 71.2%; with RXF 393 renal it was 82.2%; in the test with SF-268 CNS, 98.4%; with SF-295 CNS, 101%; with SF-539 CNS, 79.4%. Also, the growth in the test on UACC-257 melanoma was 95.5%.

For `CC(C)C1C2=C(NCCN1C(=O)c1ccncc1)C(C)(C)N(Cc1ccccc1)C2=O` (stereo not given), the growth in the test on NCI-H23 lung was 99.6%; in the test on NCI-H226 lung, 107%; with NCI-H322M lung, 110%; in the test on HOP-62 NSCLC it was 103%; with NCI-H460 lung, 116%; with HOP-92 NSCLC, 103%. Also, the growth in the test with NCI-H522 lung is 80.9%; with A549/ATCC NSCLC it was 95.2%; in the test on 786-0 renal, 105%; with COLO 205 colon, 109%; with DU-145 prostate, 105%; in the test on K-562 leukemia, 98.1%. Also, the growth with MALME-3M melanoma is 96.6%; in the test on MDA-MB-231 breast, 100%; with RXF 393 renal, 126%; in the test with SF-268 CNS it was 96.9%; in the test with SF-295 CNS it was 96.5%; in the test on SF-539 CNS it was 108%. In addition, the growth in the test with UACC-257 melanoma was 105%.

For the molecule `COc1cc(-c2ccc[nH]2)[nH]c1/C=C1\N=C(C)C(CC(=O)OCC(C)(C)C)=C1C`, the growth in the test on NCI-H23 lung is -46.8% (active); in the test on NCI-H226 lung, -55.5% (active); in the test with NCI-H322M lung it was -49.7% (active); in the test with HOP-62 NSCLC, -70.9% (active); in the test on NCI-H460 lung, -67.3% (active); in the test on HOP-92 NSCLC, -51.3% (active). The growth was -62.8% (active) in the test on NCI-H522 lung; -69.1% (active) with A549/ATCC NSCLC; -88.1% (active) in the test on 786-0 renal; -61.9% (active) with COLO 205 colon; -73.9% (active) with DU-145 prostate; -42.9% (active) in the test on K-562 leukemia. Also, the growth with MALME-3M melanoma is -76.3% (active); with MDA-MB-231 breast it was -57.2% (active); with RXF 393 renal it was -82.3% (active); in the test with SF-268 CNS, -70.8% (active); in the test with SF-295 CNS it was -81.8% (active); in the test on SF-539 CNS it was -69.3% (active). In addition, the growth is -81.4% (active) in the test with UACC-257 melanoma and -86.3% (active) in the test with M14 melanoma.

For `O=C(Nc1nc(Cl)nc(Nc2ccc(N3CCOCC3=O)cc2)n1)c1ccc(Cl)s1`, the growth in the test on NCI-H23 lung is 88.1%; with NCI-H226 lung, 86.4%; in the test on NCI-H322M lung, 97.8%; in the test on HOP-62 NSCLC, 97.6%; in the test with NCI-H460 lung it was 99.9%; with HOP-92 NSCLC it was 80.2%. Besides, the growth is 81.1% with NCI-H522 lung; 77.3% with A549/ATCC NSCLC; 108% in the test with 786-0 renal; 97.3% with COLO 205 colon; 104% in the test on DU-145 prostate; 64.2% in the test on K-562 leukemia. Also, the growth with MALME-3M melanoma is 88.3%; with MDA-MB-231 breast it was 88.3%; with RXF 393 renal, 91.3%; in the test on SF-268 CNS it was 95.9%; in the test on SF-295 CNS, 92.7%; in the test on SF-539 CNS it was 104%. Moreover, in the test on UACC-257 melanoma, the growth is 72.2%.

Take `C[C@@H]1NC(=O)[C@H](Cc2ccccc2)N(Cc2cccnc2)C1=O`: the growth is 101% with NCI-H23 lung; 90.4% with NCI-H226 lung; 109% with NCI-H322M lung; 94.8% with HOP-62 NSCLC; 102% with NCI-H460 lung; 84.7% in the test on HOP-92 NSCLC. The growth with NCI-H522 lung is 95.9%; in the test on A549/ATCC NSCLC it was 94.6%; in the test on 786-0 renal it was 90.3%; in the test with COLO 205 colon, 105%; in the test with DU-145 prostate, 108%; in the test on K-562 leukemia, 89%. Also, the growth with MALME-3M melanoma was 101%; in the test on MDA-MB-231 breast, 97.3%; in the test with RXF 393 renal, 108%; in the test with SF-268 CNS, 104%; with SF-295 CNS it was 97%; in the test on SF-539 CNS, 101%. In addition, the growth is 91.7% with UACC-257 melanoma and 93.8% in the test with M14 melanoma.

As for `Clc1ccc(Nc2nnc(CNc3ccccc3)c3ccccc23)cc1`, the growth with NCI-H23 lung is 9.95% (active); in the test with NCI-H226 lung it was 25%; with NCI-H322M lung it was 30.4%; with HOP-62 NSCLC it was 27.4%; in the test with NCI-H460 lung it was 17.7%; in the test on HOP-92 NSCLC it was -19.3% (active). Also, the growth was -5.92% (active) in the test with NCI-H522 lung; 20.3% with A549/ATCC NSCLC; 21.4% in the test with 786-0 renal; 11.9% in the test on COLO 205 colon; 19% in the test with DU-145 prostate; 5.39% (active) in the test with K-562 leukemia. The growth in the test with MALME-3M melanoma was -13.8% (active); with MDA-MB-231 breast it was 19.9%; in the test on RXF 393 renal it was 25.7%; with SF-268 CNS it was 20.9%; with SF-295 CNS, 14.3%; in the test on SF-539 CNS, 34%. Moreover, in the test with UACC-257 melanoma, the growth is -6.49% (active).
